A selection: hits, their analogues and other compounds. The true share with any hit is near 2.1%.
SMARCA2 act = increases SMARCA2 function in MMTV reporter cells | AID 652017 | activation, % at 9.1 µM | MG213 cells, MMTV-luciferase reporter, dexamethasone, overnight | hit rate 1% among 370,000; in the data active = activation above about 7.8%
MsrA act = activators of bovine methionine sulfoxide reductase A; purified bovine MsrA, absorbance read-out; activation, % at 10.6 µM; hit rate 0.3% among 360,000; in the data active = activation above about 7.5%
MsrA inh = inhibits bovine methionine sulfoxide reductase A | hit rate 0.75% among 360,000 | purified bovine MsrA, absorbance read-out | inhibition, % at 15.5 µM; in the data active = inhibition above about 4.5%
ABCB6 inh 2 = inhibitors of human ABC transporter ABCB6. AID 602162. K562-ABCB6 porphyrin accumulation, flow cytometry, 1 h; hits give low values. hit rate 0.19% among 360,000. fluorescence ratio to DMSO, % at 10 µM;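 active = fluorescence ratio to DMSO below 75%, the collection mean minus 3 SD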;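 also: signal is porphyrin accumulated inside mitochondria; lower ratio means ABCB6 inhibition with less porphyrin fluorescence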
Target sequence (Q9NP58 whole entry, looked up): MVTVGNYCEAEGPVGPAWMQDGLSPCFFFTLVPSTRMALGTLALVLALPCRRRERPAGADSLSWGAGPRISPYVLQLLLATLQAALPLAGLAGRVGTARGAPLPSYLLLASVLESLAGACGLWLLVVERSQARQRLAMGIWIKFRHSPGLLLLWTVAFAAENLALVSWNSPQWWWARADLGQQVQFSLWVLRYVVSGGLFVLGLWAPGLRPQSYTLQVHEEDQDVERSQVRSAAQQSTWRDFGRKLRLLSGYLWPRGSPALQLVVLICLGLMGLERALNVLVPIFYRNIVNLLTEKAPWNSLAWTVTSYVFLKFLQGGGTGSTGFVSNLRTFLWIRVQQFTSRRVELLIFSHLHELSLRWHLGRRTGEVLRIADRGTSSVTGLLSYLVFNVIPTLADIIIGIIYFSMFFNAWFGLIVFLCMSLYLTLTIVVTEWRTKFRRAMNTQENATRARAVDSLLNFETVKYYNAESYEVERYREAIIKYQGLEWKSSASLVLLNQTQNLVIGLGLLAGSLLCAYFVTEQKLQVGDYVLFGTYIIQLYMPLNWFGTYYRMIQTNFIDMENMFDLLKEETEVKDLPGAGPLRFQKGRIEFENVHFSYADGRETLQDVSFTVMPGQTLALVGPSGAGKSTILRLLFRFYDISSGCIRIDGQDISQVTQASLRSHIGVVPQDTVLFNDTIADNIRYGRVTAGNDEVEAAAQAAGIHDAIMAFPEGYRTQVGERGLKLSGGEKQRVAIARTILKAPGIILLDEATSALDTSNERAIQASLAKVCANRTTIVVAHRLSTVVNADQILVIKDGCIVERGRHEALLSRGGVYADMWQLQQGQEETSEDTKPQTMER
ABCB6 blocker 1 = blocks the human ABCB6 transporter. ratio response (% of DMSO), % at 10 µM. shares compounds with ABCB6 inh 2. K562-ABCB6 porphyrin accumulation, flow cytometry, 1 h; hits give low values. AID 602430. 700 tested, under 10 active;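 active = repeat-averaged ratio response below 75% of DMSO, the collection mean minus 3 SD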;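 also: median porphyrin fluorescence at 575 nm with 488 nm excitation from mitochondria; lower ratio means less porphyrin signal so ABCB6 inhibition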
Large screens that a line does not name were inactive (follow-up assays come after a bar, where shown).

O=S1(=O)C[C@@H](N2CCN(CC3CC3)CC2)[C@H](COCc2ccccc2)N1	none
Cc1nn2c(N3CCN(C4CCCC4)CC3)cc(C(C)(C)C)nc2c1-c1ccccc1	ABCB6 inh 2 57 | ABCB6 blocker 1 inactive
CC(C)C[C@H](NC(=O)Nc1ccccc1F)C(=O)O	ABCB6 inh 2 45 | ABCB6 blocker 1 inactive
CCOc1ccc(C(C(=O)NCC2CCCO2)N(Cc2cccnc2)C(=O)c2snc(C(N)=O)c2N)cc1 (centres undefined)	ABCB6 inh 2 74 | ABCB6 blocker 1 inactive
CC1=CC(C)(C)N2C(=O)C3(C(C#N)=C(N)Oc4cc(C)oc(=O)c43)c3cc(C)cc1c32 (centres undefined)	ABCB6 inh 2 67.0 | ABCB6 blocker 1 inactive
COC(=O)[C@]12C[C@H](CC(=O)N3CCCCC3)C(=O)N(Cc3cccc4ccccc34)C1=C[C@H](C(C)(C)C)O[C@@H]2C	none (no result: MsrA act, MsrA inh, ABCB6 inh 2)
Cc1ccccc1OCC(=O)OCC(=O)c1ccc(OC(=O)c2ccccc2)cc1	ABCB6 inh 2 44 | ABCB6 blocker 1 inactive
COc1ccc(C(=O)Nn2c(C)nc3ccccc3c2=O)cc1	ABCB6 inh 2 74 | ABCB6 blocker 1 inactive
C/C(=N\NC(=O)c1c[nH]c2ccccc12)c1ccccn1	none
Cc1ccc(CC2CC(=O)N(CCc3ccc4c(c3)OCO4)C2=O)cc1 (centres undefined)	ABCB6 inh 2 74 | ABCB6 blocker 1 inactive
Cc1ccc(CNC(=O)OC(C)(C)C)c(/C=C/S(=O)(=O)NCc2ccc(F)cc2)c1	none (no result: MsrA act, MsrA inh, ABCB6 inh 2)
COc1ccc(N2C(=O)CSC2c2cccc(F)c2)cc1 (centres undefined)	ABCB6 inh 2 74.0 | ABCB6 blocker 1 inactive
COc1ccc(S(=O)(=O)Nc2c(NC3CCCCC3)c3ccccc3oc2=O)cc1	ABCB6 inh 2 71 | ABCB6 blocker 1 inactive
CCC(=O)/C=C1\Sc2ccc(OC)cc2N1CCO	none
COC(=O)c1cc(-c2ccc(-c3ccccc3)c(F)c2)c(=O)n2c1CCC2	none (no result: MsrA act, MsrA inh, ABCB6 inh 2)
CCCCCCCCN1C(=O)[C@@H](CC(=O)N2CCCCC2)C[C@@]2(C(=O)OC)C1=C[C@H](C(C)C)O[C@@H]2C1CC1	none (no result: MsrA act, MsrA inh, ABCB6 inh 2)
COCc1cc(C)nc(OCC(=O)N/N=C/c2ccc(O)cc2)c1C#N	none
COc1ccc(C(=O)N2CCN=C2c2ccccc2)cc1OC	ABCB6 inh 2 73 | ABCB6 blocker 1 inactive
CC(=O)NC(Cc1ccccc1)P(=O)(O)O (centres undefined)	none (no result: MsrA act, MsrA inh, ABCB6 inh 2)
CCOCCN1CCN(c2c(C)c(C)nc3cc(-c4cc(OC)cc(OC)c4)nn23)CC1	none
O=C(c1ccccc1I)N1CCC(Oc2cccnc2)CC1	none (no result: MsrA act, MsrA inh, ABCB6 inh 2)
COc1ccc(N(CC(=O)NC(C)C)S(=O)(=O)c2ccc(NC(C)=O)cc2)cc1	ABCB6 inh 2 69 | ABCB6 blocker 1 inactive
CC1(C)c2ccccc2C(=O)c2ccccc21	none
O=C(CCCn1cnc([N+](=O)[O-])n1)Nc1cccc(Cl)c1Cl	ABCB6 inh 2 72 | ABCB6 blocker 1 inactive
CC[C@H](CCCCCC#N)CCC(=O)N(c1ccccc1)c1ccccc1	none (no result: MsrA act, MsrA inh, ABCB6 inh 2)
COCCCNC(=O)CN1C(=O)C2CCCCN2C(=O)c2ccccc21 (centres undefined)	none (no result: MsrA act, MsrA inh, ABCB6 inh 2)
CC(C(=O)NCC1(c2ccccc2)CCCC1)N1CCOCC1 (centres undefined)	ABCB6 inh 2 60 | ABCB6 blocker 1 inactive
CSc1ccc(CN2C(=O)C(F)(F)Oc3c(C(C)=O)cccc32)cc1	ABCB6 inh 2 74 (no result: SMARCA2 act, MsrA inh) | ABCB6 blocker 1 inactive
COc1ccc(C=Nn2c(-c3ccccc3F)n[nH]c2=S)cc1OCc1ccccc1	none (no result: MsrA act, MsrA inh, ABCB6 inh 2)
O=C(c1cccs1)N1CCC(c2nc3c(nnn3Cc3ccccc3Cl)c(=O)[nH]2)CC1	none | ABCB6 blocker 1 inactive
CCCCNC(=O)C[C@H]1C[C@@]2(C(=O)OC)C(=C[C@H](C(C)C)O[C@@H]2C2CC2)N(Cc2ccco2)C1=O	none (no result: MsrA act, MsrA inh, ABCB6 inh 2)
O=C(OCn1ncc(Br)c(Br)c1=O)c1ccc(F)cc1	none (no result: SMARCA2 act, MsrA inh)
Cc1ccc(CC(=O)Nc2nnc(-c3ccc(F)cc3)o2)c(C)c1	ABCB6 inh 2 74.0 (no result: SMARCA2 act, MsrA inh) | ABCB6 blocker 1 inactive
Cc1ccc2oc(=O)c3cnn(CC(=O)NCCc4ccsc4)c3c2c1	ABCB6 inh 2 54 | ABCB6 blocker 1 inactive
CCOc1ccc(N2C(=O)Cc3ccccc3C2=O)cc1	ABCB6 inh 2 73 | ABCB6 blocker 1 inactive
C=C1c2cccc(O)c2C(O)=C2C(=O)[C@]3(O)C(O)=C(C(N)=O)C(=O)[C@@H](N(C)C)[C@@H]3[C@@H](O)[C@H]12	none
COCCCNC(=O)C[C@H]1C[C@@]2(C(=O)OC)C(=C[C@H](COCc3ccccc3)O[C@@H]2C)N(Cc2ccc(Cl)cc2Cl)C1=O	none (no result: MsrA act, MsrA inh, ABCB6 inh 2)
COC(=O)[C@]12C[C@H](CC(=O)NCc3cccs3)C(=O)N(CCc3ccc(OC)c(OC)c3)C1=C[C@H](C1CCCC1)O[C@@H]2C	none (no result: MsrA act, MsrA inh, ABCB6 inh 2)
CC1(C)CC(=O)c2sc(NC(=O)C(C)(C)C)nc2C1	none
O=[N+]([O-])c1ccc(-c2cn3ccccc3n2)cc1	none
O=C(c1ccco1)N1CCC(c2nc3c(nnn3Cc3c(Cl)cccc3Cl)c(=O)[nH]2)CC1	none | ABCB6 blocker 1 inactive
Cc1cc(O)c(C(C)C)cc1NC(=O)Cn1nc(C)c2ccccc2c1=O	ABCB6 inh 2 74.0 | ABCB6 blocker 1 inactive
O=C(Cc1cccs1)N1CCC(c2nc3c(nnn3Cc3ccccc3)c(=O)[nH]2)CC1	none | ABCB6 blocker 1 inactive
NS(=O)(=O)c1ccc(CCNC(=O)CCCNC(=O)c2ccc(Cl)cc2)cc1	ABCB6 inh 2 67 | ABCB6 blocker 1 inactive
COc1ccc(-n2c(COc3ccccc3)nnc2SCc2ccc(C#N)cc2)cc1	ABCB6 inh 2 51 | ABCB6 blocker 1 inactive
CC(=O)c1cc(-c2ccc(Cl)c(C(F)(F)F)c2)c(=O)n2c1CCC2	none (no result: MsrA act, MsrA inh, ABCB6 inh 2)
COC(=O)[C@H](C(C)C)N(Cc1cn(Cc2ccc(C)cc2)nn1)S(=O)(=O)c1ccc(F)cc1Br	none (no result: MsrA act, MsrA inh, ABCB6 inh 2)
Nn1c(SCC(=O)Nc2nccs2)nnc1-c1cc(-c2ccc(Cl)cc2)n[nH]1	none (no result: MsrA act, MsrA inh, ABCB6 inh 2)
CCCC(=O)Nc1c2c(nc3ccccc13)N(c1ccccc1)CC2	none (no result: SMARCA2 act, MsrA inh)
CC(=O)/C(N=Nc1ccc2c(c1)OCO2)=C(\C)O	ABCB6 inh 2 74 | ABCB6 blocker 1 inactive
Cc1ccc(C)c(NC(=O)CNC(=O)N2CC(=O)Nc3ccccc32)c1	none
O=C(COC(=O)CCCC1=NS(=O)(=O)c2ccccc2N1)Nc1ccccc1	none | ABCB6 blocker 1 inactive
CC(=O)c1cc(-c2ccc(Cl)c(Cl)c2)c(=O)n2c1CCC2	none (no result: MsrA act, MsrA inh, ABCB6 inh 2)
O=C(c1ccccc1)N1CCC(c2nc3c(nnn3Cc3ccccc3Cl)c(=O)[nH]2)CC1	none | ABCB6 blocker 1 inactive
COC(=O)c1ccc(S(=O)(=O)N2CCC(NC(=O)COc3ccc(F)cc3)CC2)cc1	none (no result: MsrA act, MsrA inh, ABCB6 inh 2)
CC1CCN(C(=O)c2ccc(NC(=O)c3cccs3)cc2)CC1	ABCB6 inh 2 53 | ABCB6 blocker 1 inactive
O=C(c1ccccc1C(F)(F)F)N1CCC(Oc2cccnc2)CC1	none (no result: MsrA act, MsrA inh, ABCB6 inh 2)
